Assay results published in PubChem BioAssay AID504834 (National Center for Advancing Translational Sciences (NCATS), 2011).
Hit rate of the full screen: of about 320,000 compounds, about 22,000 (6.9%) were called active. Roughly 27% stayed inconclusive and do not appear here. Calls come from the whole dose curve; as a rule, active = well fitted inhibition curve with a large enough effect; inconclusive = small, poorly fitted or top-dose-only effect, or another doubt; inactive = no such curve, though single readings can be large or run the other way. The full list was thinned out, with actives kept by preference.

assay: Primary qHTS for delayed death inhibitors of the malarial parasite plastid, 96 hour incubation; conditions: P. falciparum luciferase reporter growth; series mostly up to 28.7 µM; activity change, negative = inhibition: at the top concentration
From the text: The goal of this screen is to discover new antimalarial compounds that act by inhibiting the development of the apicoplast in the malarial parasite Plasmodium falciparum. The biochemical processes that make this organelle essential for erythrocytic stage parasites are not well understood. However, antibiotics such as azithromycin and tetracycline, which target the apicoplast translational machinery, have a potent antimalarial effect.
We have developed a cell-based assay that measures parasite growth based on the expression of an integrated copy of a firefly luciferase reporter. To detect small molecules that cause this "delayed death" phenotype, erythrocytes infected with the luciferase-expressing parasites were incubated with compounds for either one or two generations, corresponding to 48 and 96 hours, respectively. Compounds that inhibit parasite growth in the second generation, but not the first, should be enriched in antimalarials that target the apicoplast. Growth inhibition is detected by a decrease in luciferase activity.
Assay Provider: David Fidock and Eric Ekland, Columbia University
Keywords: NIH Roadmap, MLPCN, MLI, MLSMR, qHTS, NCGC, qHTS, malaria, luciferase, viability
Four microliters of infected erythrocytes (2% hematocrit, 0.05% parasitemia final concentration) in culture medium were dispensed and the plates incubated for 96 hours at 37 C in 5% CO2. Two microliters of luciferase detection reagent was added and luminescence was detected by a ViewLux (PerkinElmer) reader.
% is set by controls: 0 for no effect and ±100 for the full control effect; potency is the fitted concentration of half-maximal effect.

Structure (SMILES)	activity change, negative = inhibition	Potency
COc1cc(C(=O)NN(CCC#N)C2=NS(=O)(=O)c3ccccc32)cc(OC)c1OC	-9.76% (inactive)	
COc1ccccc1N1CCN(S(=O)(=O)c2ccc3c(c2)NC(=O)CS3)CC1		11.7 µM (active)
C=CCn1c(CCc2ccc(OC(C)C)cc2)n[nH]c1=S	-16.8% (inactive)	
O=c1cc(CSc2ccccn2)nc(N2CCN(c3ccccc3)CC2)[nH]1	-8.4% [at 5.75 µM] (inactive)	
COc1ccc(N2C(=O)CN=C2Nc2cccc(C)c2C)cc1OC	25.7% (inactive)	
CC(=O)Nc1ccc(NC(=O)C2CCCN2S(=O)(=O)c2cccc(C(F)(F)F)c2)cc1 (stereo not drawn)	6.66% (inactive)	
COc1cc(C(=O)NC(=S)NCc2ccco2)cc(OC)c1OC	0% (inactive)	
CC/C=C/C(=O)N1CC2(CC(c3cccc(NC(=O)CC)c3)=NO2)C[C@H]1C(N)=O (stereo partly drawn)	-1.57% (inactive)	
COc1ccccc1/C=N/N1CCN(Cc2ccccc2Cl)CC1	39.7% (inactive)	
O=C(COc1ccc2c3c(c(=O)oc2c1)CCC3)NC1CCCCC1	0% (inactive)	
O=C(CCc1ccccc1)Nc1ccnn1C1CCN(Cc2ccc(OCCO)cc2)CC1	15.8% (inactive)	
COCCn1c(CN2CCC(Cc3ccccc3)CC2)nc2c1c(=O)n(C)c(=O)n2C		5.22 µM (active)
COc1ccc(N(C)C(=O)CCS(=O)(=O)c2cccc3nsnc23)cc1	6.94% (inactive)	
COc1ccc(/C=C(\NC(=O)c2ccccc2)C(=O)NCCN2CCOCC2)cc1OC	20.6% (inactive)	
CCOc1ccccc1NC(=O)Cn1ncc2ccc([N+](=O)[O-])cc21	0.0479% (inactive)	
CCOC(=O)C1C(c2ccc(Cl)cc2)NC(=S)NC1(O)C(F)(F)F (stereo not drawn)	7.76% (inactive)	
CCCOC(=O)CC1C(=O)NCCN1Cc1ccc(F)cc1 (stereo not drawn)	16.3% (inactive)	
Cc1ccc(S(=O)(=O)N2CC(O)C[C@H]2C(=O)OCC(=O)Nc2ccc(N3CCOCC3)cc2)cc1C (stereo partly drawn)	-24.5% (inactive)	
O=C(CCC1CCCCC1)Nc1cc(C(F)(F)F)ccc1N1CCOCC1		13.1 µM (active)
CCCCN(CCCC)CCNC(=O)CN1C(=O)COc2ccc(S(=O)(=O)N3CCOCC3)cc21	-0.253% (inactive)	
CCCCn1c(-c2cccc(C)c2)nc2cc3[nH]c(=O)c(C(C)C)nc3cc21		4.15 µM (active)
COc1cc(OC)c2ccc(=O)oc2c1C(CCN1CCN(c2ccccc2)CC1)c1ccc2c(c1)OCO2 (stereo not drawn)		9.28 µM (active)
O=C(C1=C[C@H](c2ccc(C(F)(F)F)cc2)C[C@H](OCc2ccc(CO)cc2)O1)N1CCN(Cc2ccccc2)CC1		13.1 µM (active)
CC(C)(C)c1csc(NC2=NS(=O)(=O)c3ccccc32)n1	0% (inactive)	
CCC(C)N(C(=O)COC(=O)c1nc(Cl)ccc1Cl)C1CCS(=O)(=O)C1 (stereo not drawn)	8.59% (inactive)	
N#Cc1ccc(-c2nc3cc(C#N)c(C#N)cc3nc2-c2ccccc2)cc1C#N		5.22 µM (active)
NC(=O)c1sc2nc3c(c(-c4ccccc4)c2c1N)CCC3	-25.1% (inactive)	
CCCOc1cccc(C(=O)Nc2ccccc2C(=O)N2CCN(C)CC2)c1	-9.04% (inactive)	
